Bioassay records as filed in PubChem BioAssay.
Only some compounds are listed: those with a hit (about 3.5% of all), similar ones and a draw of the others.
GDH-TPI counter: inhibits GDH-TPI coupling enzymes, artifact for Mtb FBA screen; GDH-TPI coupled enzyme counterscreen, NADH absorbance; hit rate 1.2% among 360,000; AID 588335; inhibition, % at 4.8 µM; in the data active = inhibition above about 30%;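 note: 0% = DMSO wells and 100% = wells lacking the enzyme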
UGM FP inh: blocks M. tuberculosis UGM enzyme. P9WIQ1. purified UGM, fluorescence polarization probe displacement. AID 504406. inhibition, % at 10 µM. hit rate 0.06% among 320,000; in the data active = inhibition above about 10%, passing the limit was not always enough
FBA Mtb inh: Mtb fructose-bisphosphate aldolase inhibition. P9WQA3. purified M. tuberculosis FBA, fluorescence read-out. inhibition, % at 1 µM. hit rate 2.3% among 360,000. AID 588726; in the data active = inhibition above about 27%;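 note: 0% = vehicle and 100% = reference inhibitor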
Target sequence (P9WQA3 whole entry, looked up): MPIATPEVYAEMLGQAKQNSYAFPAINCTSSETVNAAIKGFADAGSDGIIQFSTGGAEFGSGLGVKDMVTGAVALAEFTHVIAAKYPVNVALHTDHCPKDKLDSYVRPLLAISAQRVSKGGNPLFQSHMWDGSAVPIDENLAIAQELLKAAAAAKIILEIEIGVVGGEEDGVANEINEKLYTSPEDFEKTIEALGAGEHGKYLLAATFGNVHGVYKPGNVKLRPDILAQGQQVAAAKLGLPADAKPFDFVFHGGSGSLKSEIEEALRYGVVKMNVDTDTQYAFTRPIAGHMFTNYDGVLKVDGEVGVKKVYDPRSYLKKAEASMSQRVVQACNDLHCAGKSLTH
Rv3671c inh: Rv3671c (M. tuberculosis) protease inhibition | P9WHR9 | inhibition, % at 5.96 µM | hit rate 0.048% among 320,000; in the data active = inhibition above about 38%;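 note: extracellular domain of Rv3671c used as enzyme; 0% = enzyme with DMSO and 100% = no enzyme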
Mtb betalactam: beta-lactam sensitization of Mtb H37Rv | AID 434955 | hit rate 0.27% among 330,000 | M. tuberculosis H37Rv growth with meropenem, percent inhibition | inhibition, % at 25 µM; call rule not given here;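 note: growth measured after seven days incubation then overnight dye step; 0% = bacteria only wells and 100% = bacteria with antibiotic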
The depositor's hits bear a star; u = inconclusive; x = no result shown; + = active, no number.

SMILES	GDH-TPI counter	UGM FP inh	FBA Mtb inh	Rv3671c inh	Mtb betalactam
O=C(CCCN1C(=O)c2cccc3cccc(c23)C1=O)N1CCN(c2ccccc2O)CC1	25	-3	8	2	0
O=C(/C=C/c1ccccc1)NC(=S)NNC(=O)c1cnccn1	41*	0	5	5	-3
CN(C)c1ccc(/C=N\NC(=S)SCN2C(=O)C3CCC(C)(C2=O)C3(C)C)cc1 (configuration not stated)	25	4	0	7	-11
N#CCC(=O)Nc1ccccc1C(=O)O	6	0	2	-2	2
Cc1cc(NC(=O)CSc2nc(-c3cccs3)cc(C(F)(F)F)n2)no1	16	-1	1	9	3
C(=N\n1cnnc1)/c1ccc(N2CCOCC2)cc1	34*	4	5	1	-9
Cc1ccc(-c2cc(C(=O)O)c3sc(N4CCCCC4)nc3n2)cc1	14	1	163*	-82	3
COCCn1c(=NC(=O)c2ccc(S(=O)(=O)N3CCOCC3)cc2)sc2cc(S(N)(=O)=O)ccc21	33*	6	0	-11	-9
O=c1c2c([nH]c3ccccc13)CCCCC2	6	0	-1	-9	-6
CC(=O)Nc1sc(N/N=C/c2ccccc2)nc1-c1ccc(C)cc1	6	6	1	1	1
Cc1ccc(S(=O)(=O)c2cc3ccc(O)cc3oc2=O)cc1C	0	7	+	4	-2
Cc1ccccc1NS(=O)(=O)c1nnc(NC(=O)CC(C)C)s1	1	2	1	2	-5
Cc1cccn2c(=O)c(/C=C(\C#N)C(=O)NC3CCS(=O)(=O)C3)c(N3CC(C)OC(C)C3)nc12 (configuration not stated)	7	0	120*	-10	-12
CC(C)(C)c1cc(/C=N/NC(=O)C[n+]2ccccc2)cc(C(C)(C)C)c1O	-1	3	0	7	-7
COc1ccc(Cn2c(S(=O)(=O)CC(N)=O)nc3ccccc32)cc1[N+](=O)[O-]	x	-2	x	5	-4
Cc1c(NC(=O)c2cc3c(s2)-c2ccccc2OC3)cccc1[N+](=O)[O-]	36*	-3	0	-7	-3
CCOC(=O)C1CCN(C=Nc2cc(C)on2)CC1	8	0	+	1	-14
C[C@H](CO)N1C[C@H](C)[C@@H](CN(C)S(=O)(=O)c2ccc(F)cc2)Oc2ccc(NC(=O)C3CC3)cc2C1=O	0	-4	0	9	3
O=C(CCC(=O)OCC(F)(F)C(F)F)Nc1ccccc1F	0	-1	1	3	0
COCc1cc(C)nc(OCC(=O)N/N=C/c2ccc(O)cc2O)c1C#N	35*	-3	2	-3	-1
N#Cc1c(SCC(=O)Nc2ccc(Cl)cc2Cl)sc2c(O)cc(=O)[nH]c12	33*	3	1	-14	-4
Cc1cc(=O)n2ccccc2c1C#N	25	0	+	2	-9
COc1ccccc1-n1c(N)c(C(=O)NCC2CCCO2)c2nc3ccccc3nc21 (configuration not stated)	-2	4	113*	0	2
Clc1ccc(-c2cn3ccccc3n2)cc1	6	1	22	4	-2
CCOC(=O)c1ccc(NC(=O)CC2S/C(=N/N=C/c3c[nH]c4ccccc34)NC2=O)cc1 (configuration not stated)	32*	-1	-3	-18	6
SMILES	GDH-TPI counter	UGM FP inh	FBA Mtb inh	Rv3671c inh	Mtb betalactam
O=C(O)C1C2CCC(C2)C1C(=O)NCCc1cccc(Cl)c1 (configuration not stated)	-1	-3	1	-4	3
O=C(NN=Cc1ccc(N(CCCl)CCCl)cc1)c1cc(=O)[nH]c(=O)[nH]1	50*	x	-3	x	x
O=[N+]([O-])/C(C(Cl)=C(Cl)Cl)=C(/Sc1ccccc1)N1CCCCC1	12	0	-4	-3	3
COc1cc(-c2nc3ccc(N4CCN(C)CC4)cc3[nH]2)cc(OC)c1OC	11	-1	+	6	6
C=CCN(c1ccccc1)S(=O)(=O)c1cccc(C(=O)Oc2ccc3c(C)cc(=O)oc3c2)c1	-4	0	+	-1	69
N#CC1(NC(=O)COc2ccc3ccc(=O)oc3c2)CCCCC1	2	-1	5	7	3
CSc1ncccc1C(=O)Nc1ccc(S(=O)(=O)NC2=NCCCCC2)cc1	-6	4	2	0	-1
CCc1cc(C(=O)N/N=C/c2c(C)[nH]c3ccccc23)cs1	32*	3	4	11	1
CN1CCN(Cc2c(O)ccc3cc(-c4ccccn4)c(=O)oc23)CC1	11	4	+	-9	-8
Cc1cccc(NC(=O)CSc2ccc3nnc(-c4cccnc4)n3n2)c1	4	0	2	6	u
O=C(Nc1ccccc1)c1nc[nH]c1C(=O)NCCN(CCNC(=O)c1[nH]cnc1C(=O)Nc1ccccc1)CCNC(=O)c1[nH]cnc1C(=O)Nc1ccccc1	13	-1	2	-49	18
Cc1ccc(-c2csc(NC(=S)NC(=O)/C=C/c3ccco3)n2)cc1	3	1	5	-32	3
COc1ccccc1-n1c(-c2cc(-c3ccc(F)cc3)n[nH]2)n[nH]c1=S	1	1	2	-4	3
CCOc1ccc(NC(=O)c2cc3cc4ccc(OC)cc4nc3o2)cc1	8	-1	0	0	18
O=C(N/N=C/c1cc([N+](=O)[O-])ccc1O)c1ccc2c(c1)OCCO2	32*	-1	1	10	69
COc1ccccc1-c1cc(C(=O)N/N=C/C=C/c2ccccc2[N+](=O)[O-])c2ccccc2n1	31*	1	1	-4	87
Cc1ccc(Nc2nc(N)c(C#N)c(CC#N)c2C#N)cc1	38*	-3	-2	-6	0
Cc1ccc(C)c(Oc2coc3cc(OCC(=O)Nc4ccccc4C(C)C)ccc3c2=O)c1	x	0	x	-22	0
COCc1cc(=O)[nH]c(Nc2nc3ccc(C)cc3o2)n1	34*	3	7	-10	97
NS(=O)(=O)c1ccc(N2N=C(c3ccccc3)CC2c2cccc(F)c2)cc1 (configuration not stated)	15	-1	+	8	-1
COc1ccc(/C=N/NC(=S)Nc2cc(S(=O)(=O)N3CCOCC3)ccc2N2CCOCC2)cc1O	42*	-1	0	-1	4
COc1ccccc1C(=O)NC(=O)COC(=O)c1ncc(Cl)c(Cl)c1Cl	-2	1	4	-10	15
COc1ccc(N2C(=O)c3ccccc3S2(=O)=O)cc1	-6	-1	-6	-2	-3
COc1cc(NS(=O)(=O)c2ccc(N/C=C(\C#N)c3nc4cc(Cl)ccc4o3)cc2)nc(OC)n1	53*	4	5	-10	10
COc1ccc2[nH]c(C(=O)N/N=C/c3ccc(OC)c(O)c3)cc2c1	49*	2	0	13	-2
CCOC(=O)CCc1c(C)c2ccc(OCC(=O)N3CCOCC3)c(C)c2oc1=O	24	1	146*	1	-12
CC[n+]1c(/C=C/N(C)c2ccccc2)oc2ccc(Cl)cc21	46*	2	-5	-19	-6
NN=C(c1ccccc1)c1ccccc1	14	-2	0	0	-10
